Reference: the supplement of paper PMC13380429

Test system: Vero E6 infected with SARS-CoV-2
Test: inhibition of SARS-CoV-2 cytopathic effect; higher = more antiviral protection, active = above 15
Settings: 48 h

Measured: inhibition of SARS-CoV-2 cytopathic effect

CC(C)NCC(O)c1ccc2ccccc2c1 (stereo not given) [pronethalol]
inactive: 1 nM 0.73% | 8.33 nM 1% | 100 nM -0.07% | 833.33 nM 0.3% | 10000 nM -1.64%

O=c1cccc2n1C[C@@H]1CNC[C@H]2C1 [cytisine]
inactive: 1 nM 1.86% | 8.33 nM 0.43% | 100 nM -2.65% | 833.33 nM -1.32% | 10000 nM -2.16%

O=C(O)[C@@H](S)[C@@H](S)C(=O)O [dimercaptosuccinic-acid]
inactive: 1 nM 0.73% | 8.33 nM -1.78% | 100 nM -1.78% | 833.33 nM -1.02% | 10000 nM -2.75%

Cc1cccc(/C=N/Nc2cc(N3CCOCC3)nc(OCCc3ccccn3)n2)c1
inactive: 1 nM 0.81% | 8.33 nM 1.56%
active: 100 nM 26.8% | 833.33 nM 20.4% | 10000 nM 19.1%

CC(=O)OCC1=C(C(=O)O)N2C(=O)[C@@H](NC(=O)CCCC(N)C(=O)O)C2SC1 (stereo not given in full) [cephalosporin-c-zn]
inactive: 1 nM -4.01% | 8.33 nM -0.13% | 100 nM -2.05% | 833.33 nM 3.87% | 10000 nM 1.87%

CS(=O)(=O)CCNCc1ccc(-c2ccc3ncnc(Nc4ccc(OCc5cccc(F)c5)c(Cl)c4)c3c2)o1 [lapatinib]
inactive: 1 nM -1.4% | 8.33 nM 0.42% | 100 nM -3.11% | 833.33 nM -11.4% | 10000 nM -7.81%

COc1cc(CCc2cc(NC(=O)c3ccc(N4CC(C)NC(C)C4)cc3)n[nH]2)cc(OC)c1 (stereo not given)
inactive: 1 nM -1.78% | 8.33 nM 1.81% | 100 nM 1.04% | 833.33 nM -1.56% | 10000 nM -1.21%

O=S(=O)(c1cccc2cnccc12)N1CCCNCC1 [fasudil]
inactive: 1 nM -2.19% | 8.33 nM -3.05% | 100 nM -2.08% | 833.33 nM -2.42% | 10000 nM -5.91%

N#Cc1cc(NC(=O)C(=O)O)c(Cl)c(NC(=O)C(=O)O)c1 [lodoxamide]
inactive: 1 nM -2.56% | 8.33 nM 1.86% | 100 nM -0.16% | 833.33 nM -3.06% | 10000 nM -0.06%

CCN(CC)CCCC(C)Nc1c2ccc(Cl)cc2nc2ccc(OC)cc12 (stereo not given) [mepacrine]
inactive: 1 nM 3.59% | 8.33 nM 0.39% | 100 nM 5.65% | 833.33 nM 5.16% | 10000 nM -17.4%

O=C(O)P(=O)(O)O [foscarnet]
inactive: 1 nM 3.44% | 8.33 nM 3.89% | 100 nM 2.56% | 833.33 nM 0.33% | 10000 nM 0.71%

N[C@H]1CC[C@H](N[C@@H]2C[C@H]2c2ccccc2)CC1
inactive: 1 nM -0.96% | 8.33 nM 2.24% | 100 nM 1.16% | 833.33 nM 1.11% | 10000 nM 1.79%

NS(=O)(=O)c1cc2c(cc1Cl)NC(C1CC3C=CC1C3)NS2(=O)=O (stereo not given) [cyclothiazide]
inactive: 1 nM 2.43% | 8.33 nM 0.31% | 100 nM 3.55% | 833.33 nM -0.08% | 10000 nM -1.44%

N[C@@H](Cc1c[nH]c2ccc(O)cc12)C(=O)O [5-hydroxytryptophan]
inactive: 1 nM -0.86% | 8.33 nM 0.52% | 100 nM 1.04% | 833.33 nM 2.16% | 10000 nM 2.55%

Cc1ncc(C[n+]2csc(CCO)c2C)c(N)n1 [thiamine]
inactive: 1 nM -3.81% | 8.33 nM -0.57% | 100 nM -1.61% | 833.33 nM -1.44% | 10000 nM 0.13%

O=C(NO)c1cnc(N2CCN(S(=O)(=O)c3ccc4ccccc4c3)CC2)nc1
inactive: 1 nM 1.24% | 8.33 nM 2.59% | 100 nM 2.04% | 833.33 nM -16.4% | 10000 nM -22.6%

CNCCc1ccc(O)c(O)c1 [deoxyepinephrine]
inactive: 1 nM -0.96% | 8.33 nM 2.29% | 100 nM 2.18% | 833.33 nM -0.04% | 10000 nM -0.83%

O=C1NC(=O)c2cc(Nc3ccc(F)cc3)c(Nc3ccc(F)cc3)cc21
inactive: 1 nM 1.21% | 8.33 nM -0.56% | 100 nM -1.81% | 833.33 nM 0.4% | 10000 nM 10.3%

Nc1ccc(-c2ccc3ncc4ccc(=O)n(-c5cccc(C(F)(F)F)c5)c4c3c2)cn1 [torin-2]
inactive: 1 nM 0.99% | 8.33 nM -0.26% | 100 nM -2.28% | 833.33 nM -4.78% | 10000 nM -8.11%

CC(C)Cc1ccc(C(C)C(=O)O)cc1 (stereo not given) [ibuprofen]
inactive: 1 nM 1.03% | 8.33 nM -0.113% | 100 nM -0.0767% | 833.33 nM 1.1% | 10000 nM -0.35%

COc1cc2c(cc1OC)C1CC(=O)C(CC(C)C)CN1CC2 (stereo not given) [tetrabenazine]
inactive: 1 nM -2.11% | 8.33 nM 0.64% | 100 nM 1.22% | 833.33 nM 2.22% | 10000 nM 0.85%

CC(C(=O)O)c1ccc2c(c1)Cc1ccccc1-2 (stereo not given) [cicloprofen]
inactive: 1 nM 1% | 8.33 nM 0.42% | 100 nM 2.68% | 833.33 nM 1.95% | 10000 nM 4.16%

CCCCc1ccc(NS(=O)(=O)c2ccc(F)cc2)cc1
inactive: 1 nM -1.42% | 8.33 nM -2.12% | 100 nM -1.58% | 833.33 nM -3.93% | 10000 nM -1.95%

Nc1nc(O)c2[nH]nnc2n1 [azaguanine-8]
inactive: 1 nM 1.2% | 8.33 nM 2% | 100 nM 1.6% | 833.33 nM 1.36% | 10000 nM 6.36%

Nc1cccc(-c2cc3c(Oc4cccc(O)c4)ncnc3[nH]2)c1
inactive: 1 nM 4.09% | 8.33 nM 0.18% | 100 nM -2.41% | 833.33 nM -3.87% | 10000 nM -11.4%

CCc1nc2ccc(Cl)cn2c1C(=O)NCc1ccc(N2CCC(c3ccc(OC(F)(F)F)cc3)CC2)cc1
inactive: 1 nM 0.5% | 8.33 nM 1.98% | 100 nM -0.55% | 833.33 nM 0.62% | 10000 nM -1.65%

Cc1cccn2c(=O)c(-c3nnn[nH]3)cnc12 [pemirolast]
inactive: 1 nM -0.01% | 8.33 nM 0.57% | 100 nM 0.12% | 833.33 nM 3.15% | 10000 nM -1.12%

O=C(NCC(=O)N1CC[C@H](N[C@H]2CC[C@@](O)(c3ccc(-c4ncccn4)cn3)CC2)C1)c1cccc(C(F)(F)F)c1
inactive: 1 nM -4.52% | 8.33 nM -2.69% | 100 nM 1.06% | 833.33 nM -0.75% | 10000 nM -0.61%

CC=CC1=C(C(=O)O)N2C(=O)[C@@H](NC(=O)[C@H](N)c3ccc(O)cc3)[C@H]2SC1 (mixture of isomers) [cefprozil]
inactive: 1 nM -0.42% | 8.33 nM 0.76% | 100 nM 2.16% | 833.33 nM -0.77% | 10000 nM 8.62%

CC[N+]1(C)CCCC(OC(=O)C(O)(c2ccccc2)c2ccccc2)C1 (stereo not given) [pipenzolate]
inactive: 1 nM -0.09% | 8.33 nM -0.02% | 100 nM -2.48% | 833.33 nM -0.83% | 10000 nM -1.6%

C=CC(=O)Nc1cc(Nc2nccc(-c3c[nH]c4ccccc34)n2)c(OC)cc1N(C)CCN(C)C
inactive: 1 nM -3.07% | 8.33 nM -6.83% | 100 nM -10.5% | 833.33 nM -13.9% | 10000 nM -12.3%

Cc1cccc(Nc2ccncc2S(=O)(=O)NC(=O)NC(C)C)c1 [torasemide]
inactive: 1 nM -0.3% | 8.33 nM -0.37% | 100 nM -0.51% | 833.33 nM -1.03% | 10000 nM -1.02%

CC(=O)CCCCn1c(=O)c2c(ncn2C)n(C)c1=O [pentoxifylline]
inactive: 1 nM 3.31% | 8.33 nM 2.23% | 100 nM 0.1% | 833.33 nM 1.21% | 10000 nM -0.68%

CN(C)N(C)C(=O)[C@@]1(Cc2ccccc2)CCCN(C(=O)[C@@H](Cc2c[nH]c3ccccc23)NC(=O)C(C)(C)N)C1 [anamorelin]
inactive: 1 nM -0.24% | 8.33 nM -1% | 100 nM 9.14% | 833.33 nM -2.12% | 10000 nM -0.05%

CC1(C)O[C@@H]2C[C@H]3[C@@H]4CCC5=CC(=O)C=C[C@]5(C)[C@H]4[C@@H](O)C[C@]3(C)[C@]2(C(=O)CO)O1 [desonide]
inactive: 1 nM 1.41% | 8.33 nM 2.82% | 100 nM 5.19% | 833.33 nM 5.19% | 10000 nM 1.37%

C[N+](C)(C)CCOP(=O)(O)OC[C@H](O)CO [choline-alfoscerate]
inactive: 1 nM -1.69% | 8.33 nM -1.94% | 100 nM -3.48% | 833.33 nM -1.31% | 10000 nM -2.46%

CCN(CC)CCOC(=O)c1ccc(N)cc1 [procaine]
inactive: 1 nM -1.32% | 8.33 nM -0.89% | 100 nM -0.82% | 833.33 nM -1.72% | 10000 nM -0.17%

O=C(O[C@H]1C[C@H]2CC[C@@H](C1)[N+]21CCCC1)C(O)(c1ccccc1)c1ccccc1 [trospium]
inactive: 1 nM -1.88% | 8.33 nM 0.55% | 100 nM 1.21% | 833.33 nM -1.72% | 10000 nM -0.69%

CCOc1cc(OCC)c(C(=O)CCC(=O)O)cc1OCC [trepibutone]
inactive: 1 nM -2.61% | 8.33 nM 0.72% | 100 nM -0.04% | 833.33 nM -0.1% | 10000 nM 0.69%

CN(C)C(=O)COC(=O)Cc1ccc(OC(=O)c2ccc(NC(=N)N)cc2)cc1 [camostat-mesilate]
inactive: 1 nM 3.69% | 8.33 nM -0.38% | 100 nM 1.74% | 833.33 nM 1.93% | 10000 nM -2.24%
